In ChEMBL document CHEMBL3988442, “University of Dundee, Small-Polar-MMV Screening Library” (2021):
For some of these results: Entries with a potency or affinity are not part of this list.

Assays:
Design in all cases: scale not given: direction of the effect not stated beside the values
[1] = target: Protein translocase subunit SecA (Escherichia coli (strain K12)) (UniProt P10408); assay: Assay to Identify E. coli SecA ATPase Inhibitors; format: functional; details: 30 µM
[2] = target: T1, Ubiquitin-activating enzyme e1, putative (Leishmania donovani (strain BPK282A1)) (UniProt E9BSI1); assay: Leishmania donovani Ubiquitin Activating Enzyme (LdE1); format: functional; details: 30 µM
T1 sequence (whole entry): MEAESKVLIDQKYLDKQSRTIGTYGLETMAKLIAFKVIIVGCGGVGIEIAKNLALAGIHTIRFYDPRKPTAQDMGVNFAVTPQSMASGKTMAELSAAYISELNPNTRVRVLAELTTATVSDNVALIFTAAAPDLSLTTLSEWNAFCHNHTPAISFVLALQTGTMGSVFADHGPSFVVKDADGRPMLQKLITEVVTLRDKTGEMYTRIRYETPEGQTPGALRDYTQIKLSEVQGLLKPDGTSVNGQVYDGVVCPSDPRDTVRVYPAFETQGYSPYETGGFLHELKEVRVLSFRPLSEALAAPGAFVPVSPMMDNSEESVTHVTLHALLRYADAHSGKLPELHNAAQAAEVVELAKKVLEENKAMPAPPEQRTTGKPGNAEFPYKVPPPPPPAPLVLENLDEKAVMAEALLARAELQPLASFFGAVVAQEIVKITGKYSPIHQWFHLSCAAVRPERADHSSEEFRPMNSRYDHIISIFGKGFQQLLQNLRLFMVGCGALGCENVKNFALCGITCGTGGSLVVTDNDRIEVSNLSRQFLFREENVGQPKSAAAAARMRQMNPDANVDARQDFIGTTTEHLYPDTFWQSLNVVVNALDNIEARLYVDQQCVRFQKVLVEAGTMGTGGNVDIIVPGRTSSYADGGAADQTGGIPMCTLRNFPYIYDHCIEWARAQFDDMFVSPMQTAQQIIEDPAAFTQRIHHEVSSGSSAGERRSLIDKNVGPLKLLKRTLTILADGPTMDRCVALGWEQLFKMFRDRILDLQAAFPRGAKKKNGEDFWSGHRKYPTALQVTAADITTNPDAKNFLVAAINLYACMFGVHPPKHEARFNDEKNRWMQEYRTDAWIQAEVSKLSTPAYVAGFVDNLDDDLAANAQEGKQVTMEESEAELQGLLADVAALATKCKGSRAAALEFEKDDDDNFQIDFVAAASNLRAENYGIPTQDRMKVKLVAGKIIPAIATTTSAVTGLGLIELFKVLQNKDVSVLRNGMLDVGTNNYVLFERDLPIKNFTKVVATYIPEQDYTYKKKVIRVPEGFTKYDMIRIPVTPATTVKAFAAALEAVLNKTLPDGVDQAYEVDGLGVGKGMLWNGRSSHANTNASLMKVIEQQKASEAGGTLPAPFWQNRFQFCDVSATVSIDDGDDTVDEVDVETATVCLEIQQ

[3] = target: AMP-activated protein kinase, AMPK (Homo sapiens) (UniProt P54646+O43741+P54619+Q9UGJ0+Q9Y478+Q13131+Q9UGI9); assay: AMP-dependent Kinase enzyme assay. An in vitro enzyme assay that detects ADP turnover that is directly proportional to AMPK activity. This uses naive AMPK that is activated during the assay with MK-8722; format: functional; details: 30 µM
[4] = target: Sialic acid-binding Ig-like lectin 9 (Homo sapiens) (UniProt Q9Y336); assay: Hs-Siglec9 ALPHAscreen SOP 20170721; details: 10 µM
Trypanosoma cruzi = assay: Trypanosoma cruzi phosphomannomutase and mannose-1-phosphate guanylyltransferase assay; format: functional; details: 10 µM
[5] = target: T2, Arginase-2, mitochondrial (Homo sapiens) (UniProt P78540); assay: in vitro enzyme assay to detect the production of urea directly proportional to the activity of Arginase II; format: functional; details: 33.3 µM; note: in the data most compounds retested in dose-response had high values
T2 sequence (whole entry): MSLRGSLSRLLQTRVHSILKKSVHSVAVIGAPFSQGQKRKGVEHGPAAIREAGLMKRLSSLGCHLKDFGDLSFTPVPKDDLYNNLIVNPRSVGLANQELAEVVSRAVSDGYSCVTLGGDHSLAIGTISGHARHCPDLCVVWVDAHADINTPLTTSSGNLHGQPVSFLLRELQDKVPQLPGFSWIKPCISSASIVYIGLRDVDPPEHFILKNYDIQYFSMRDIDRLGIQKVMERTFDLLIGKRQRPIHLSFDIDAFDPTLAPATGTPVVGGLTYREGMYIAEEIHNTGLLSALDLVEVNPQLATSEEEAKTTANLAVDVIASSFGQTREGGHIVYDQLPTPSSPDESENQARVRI

[6] = target: T3, Proteasome subunit beta (Trypanosoma cruzi) (UniProt O96673); assay: Trypanosoma cruzi proteasome chymotrypsin-like activity (TcProtChymo) assay.; note: in the data most compounds retested in dose-response had high values; format: functional; details: 9.37 µM
T3 sequence (whole entry): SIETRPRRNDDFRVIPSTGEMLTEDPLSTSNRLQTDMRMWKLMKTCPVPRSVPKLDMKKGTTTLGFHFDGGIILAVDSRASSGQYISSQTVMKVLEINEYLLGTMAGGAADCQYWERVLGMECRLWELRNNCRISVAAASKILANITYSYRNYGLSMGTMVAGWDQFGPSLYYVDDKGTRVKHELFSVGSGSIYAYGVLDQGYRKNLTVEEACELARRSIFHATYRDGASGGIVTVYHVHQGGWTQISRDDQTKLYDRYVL

Homo sapiens = species: Homo sapiens; assay: To identify inhibition of the IFN signalling (Jak-Stat) pathway via expression of an eGFP reporter gene under the control of an IFN-stimulated response element (ISRE) containing MxA promoter.; format: functional; details: 30 µM
[7] = target: T4, Tyrosyl-tRNA synthetase, putative (Trypanosoma cruzi (strain CL Brener)) (UniProt Q4DSP6); assay: Trypanosoma cruzi tyrosyl tRNA synthetase (TcYRS) _High Tyrosine SOP; format: functional; details: 30 µM; note: in the data most compounds retested in dose-response had high values
T4 sequence (whole entry): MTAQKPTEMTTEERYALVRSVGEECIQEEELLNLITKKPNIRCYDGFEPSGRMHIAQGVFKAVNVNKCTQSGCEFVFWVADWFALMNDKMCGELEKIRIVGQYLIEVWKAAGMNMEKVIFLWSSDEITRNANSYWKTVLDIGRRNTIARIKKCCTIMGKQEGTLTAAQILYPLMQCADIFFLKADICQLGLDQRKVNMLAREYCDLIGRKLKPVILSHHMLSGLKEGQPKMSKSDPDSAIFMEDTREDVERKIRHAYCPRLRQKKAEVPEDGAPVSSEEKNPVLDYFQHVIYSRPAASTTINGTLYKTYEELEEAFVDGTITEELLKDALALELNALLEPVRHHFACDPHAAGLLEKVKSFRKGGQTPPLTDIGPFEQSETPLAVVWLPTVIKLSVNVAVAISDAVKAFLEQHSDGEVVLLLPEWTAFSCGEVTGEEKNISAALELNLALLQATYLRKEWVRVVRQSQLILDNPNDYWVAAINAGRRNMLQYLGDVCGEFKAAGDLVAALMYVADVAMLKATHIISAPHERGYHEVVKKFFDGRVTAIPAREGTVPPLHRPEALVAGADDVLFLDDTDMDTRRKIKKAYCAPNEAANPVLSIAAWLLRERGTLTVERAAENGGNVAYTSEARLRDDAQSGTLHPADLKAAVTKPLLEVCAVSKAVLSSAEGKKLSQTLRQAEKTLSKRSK

[8] = target: T4, Tyrosyl-tRNA synthetase, putative (Trypanosoma cruzi (strain CL Brener)); assay: Trypanosoma cruzi tyrosyl tRNA synthetase (TcYRS) SOP; format: functional; details: 30 µM
[9] = target: Chromo domain-containing protein 1 (Saccharomyces cerevisiae (strain ATCC 204508 / S288c) (Baker's yeast)) (UniProt P32657); assay: ScCHD-1 Enzyme Inhibition Assay; format: functional; details: 30 µM; note: in the data most compounds retested in dose-response had high values
Chain of Chromo domain-containing protein 1 (Saccharomyces cerevisiae (strain ATCC 204508 / S288c) (Baker's yeast)) (P32657 whole entry, the tested form may be a part): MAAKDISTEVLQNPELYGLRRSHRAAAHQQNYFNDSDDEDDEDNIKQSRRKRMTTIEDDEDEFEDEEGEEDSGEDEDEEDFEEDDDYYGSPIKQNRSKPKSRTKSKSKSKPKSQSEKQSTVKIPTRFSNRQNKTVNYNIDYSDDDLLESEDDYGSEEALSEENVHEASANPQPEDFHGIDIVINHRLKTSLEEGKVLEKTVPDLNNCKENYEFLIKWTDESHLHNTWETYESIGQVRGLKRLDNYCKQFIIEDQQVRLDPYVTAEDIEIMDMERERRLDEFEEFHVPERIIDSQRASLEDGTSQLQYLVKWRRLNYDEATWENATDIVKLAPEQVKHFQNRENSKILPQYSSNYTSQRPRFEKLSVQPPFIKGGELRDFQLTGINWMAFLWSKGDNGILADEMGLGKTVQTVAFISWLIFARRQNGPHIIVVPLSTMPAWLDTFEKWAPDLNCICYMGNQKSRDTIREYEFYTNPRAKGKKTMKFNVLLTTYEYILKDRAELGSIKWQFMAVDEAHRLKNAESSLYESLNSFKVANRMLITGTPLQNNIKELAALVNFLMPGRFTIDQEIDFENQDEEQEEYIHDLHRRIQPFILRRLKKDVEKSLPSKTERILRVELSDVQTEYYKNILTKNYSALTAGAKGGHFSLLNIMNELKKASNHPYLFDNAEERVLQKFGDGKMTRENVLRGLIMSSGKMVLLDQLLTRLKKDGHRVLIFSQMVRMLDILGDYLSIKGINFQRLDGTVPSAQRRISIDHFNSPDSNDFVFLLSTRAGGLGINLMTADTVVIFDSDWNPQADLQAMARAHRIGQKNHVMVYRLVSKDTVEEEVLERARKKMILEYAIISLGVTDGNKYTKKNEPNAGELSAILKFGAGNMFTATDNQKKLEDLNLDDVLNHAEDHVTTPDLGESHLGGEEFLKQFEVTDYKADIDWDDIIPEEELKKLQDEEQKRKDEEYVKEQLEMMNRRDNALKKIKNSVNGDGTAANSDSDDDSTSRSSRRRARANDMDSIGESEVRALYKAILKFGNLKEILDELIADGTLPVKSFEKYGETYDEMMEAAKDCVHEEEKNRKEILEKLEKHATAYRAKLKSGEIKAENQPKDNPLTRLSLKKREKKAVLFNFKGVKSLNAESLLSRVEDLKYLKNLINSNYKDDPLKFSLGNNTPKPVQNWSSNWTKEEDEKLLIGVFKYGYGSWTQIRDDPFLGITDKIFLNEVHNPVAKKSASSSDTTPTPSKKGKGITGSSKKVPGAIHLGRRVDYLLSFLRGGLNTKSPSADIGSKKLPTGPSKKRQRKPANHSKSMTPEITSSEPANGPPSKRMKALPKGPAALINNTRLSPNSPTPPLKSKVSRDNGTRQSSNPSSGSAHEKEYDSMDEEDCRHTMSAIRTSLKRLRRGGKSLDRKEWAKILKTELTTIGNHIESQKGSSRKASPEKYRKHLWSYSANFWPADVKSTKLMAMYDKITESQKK

Chain of Sialic acid-binding Ig-like lectin 9 (Homo sapiens) (Q9Y336 whole entry): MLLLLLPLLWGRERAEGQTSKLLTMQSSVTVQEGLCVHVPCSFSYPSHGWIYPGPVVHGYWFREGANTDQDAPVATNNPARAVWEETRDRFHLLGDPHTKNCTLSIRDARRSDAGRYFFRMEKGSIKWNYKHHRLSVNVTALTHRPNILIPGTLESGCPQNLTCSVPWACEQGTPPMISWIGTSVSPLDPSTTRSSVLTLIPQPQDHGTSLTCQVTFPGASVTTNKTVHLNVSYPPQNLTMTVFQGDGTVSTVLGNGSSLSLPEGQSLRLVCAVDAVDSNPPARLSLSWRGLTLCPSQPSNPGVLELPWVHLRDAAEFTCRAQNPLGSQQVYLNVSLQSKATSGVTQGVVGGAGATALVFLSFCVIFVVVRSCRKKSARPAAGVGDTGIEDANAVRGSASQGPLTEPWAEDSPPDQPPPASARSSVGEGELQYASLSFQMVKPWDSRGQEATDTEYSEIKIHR
Chain of Protein translocase subunit SecA (Escherichia coli (strain K12)) (P10408 whole entry): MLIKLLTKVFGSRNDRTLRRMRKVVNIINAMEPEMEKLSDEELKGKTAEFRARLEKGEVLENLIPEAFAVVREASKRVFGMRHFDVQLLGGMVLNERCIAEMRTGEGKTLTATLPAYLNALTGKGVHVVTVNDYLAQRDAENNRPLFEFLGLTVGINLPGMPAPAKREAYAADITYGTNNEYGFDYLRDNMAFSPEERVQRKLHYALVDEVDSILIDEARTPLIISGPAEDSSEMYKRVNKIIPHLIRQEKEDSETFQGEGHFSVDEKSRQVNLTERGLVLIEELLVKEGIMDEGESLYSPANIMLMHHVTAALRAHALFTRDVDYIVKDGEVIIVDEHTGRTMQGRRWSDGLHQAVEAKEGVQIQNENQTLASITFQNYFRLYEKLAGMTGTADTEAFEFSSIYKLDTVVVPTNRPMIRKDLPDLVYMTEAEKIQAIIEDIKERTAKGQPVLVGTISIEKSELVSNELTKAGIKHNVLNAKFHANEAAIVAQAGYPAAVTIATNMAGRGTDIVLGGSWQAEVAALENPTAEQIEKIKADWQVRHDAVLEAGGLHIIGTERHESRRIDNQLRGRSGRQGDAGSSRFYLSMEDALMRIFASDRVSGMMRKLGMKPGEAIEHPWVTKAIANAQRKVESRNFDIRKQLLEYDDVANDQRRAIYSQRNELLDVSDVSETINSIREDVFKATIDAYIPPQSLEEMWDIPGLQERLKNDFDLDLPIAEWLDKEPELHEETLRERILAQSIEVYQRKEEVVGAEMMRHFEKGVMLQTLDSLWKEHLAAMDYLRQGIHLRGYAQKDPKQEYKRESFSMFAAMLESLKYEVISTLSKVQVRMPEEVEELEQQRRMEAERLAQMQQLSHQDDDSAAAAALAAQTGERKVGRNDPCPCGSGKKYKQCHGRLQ

Row | Structure (SMILES) | Percent Effect [1] [%] | Percent Effect [2] [%] | Percent Effect [3] [%] | Percent Effect [4] [%] | Percent Effect (Trypanosoma cruzi) [%] | Percent Effect [5] [%] | Percent Effect [6] [%] | Percent Effect (Homo sapiens) [%] | Percent Effect [7] [%] | Percent Effect [8] [%] | Percent Effect [9] [%]
1 | Cc1cc(C)n(C2CCCN(C(=O)c3cc(C4CC4)on3)C2)n1 (stereo unspecified) | -4.93 | 5.2 | -0.0913 | -0.636 | 4.41 | -1.05 | 13.8 | -1.26 | 1.91 | 9.41 | -18.6
2 | CC(=O)N1CCCN(C(=O)NCc2ccccn2)CC1 | -4.25 | 0 | 2.97 | 0.332 | -5.88 | 3.6 | 3.81 | 2.28 | 1.48 | -6.17 | 9.43
3 | Cn1ccnc1CN1CCCC(Cc2ccccn2)C1 (stereo unspecified) | -7.44 | 20.3 | -4.84 | 1.21 | 4.94 | -2.55 | 13.6 | 1.89 | 4.3 | 16.9 | -20.2
4 | Cc1cccc(CN2C(=O)CO[C@@H]3CN(Cc4nccn4C)C[C@H]32)c1 | 0.226 | 10.8 | -0.86 | -6.69 | 3.91 | 25.8 | 20.5 | 12.6 | 9.9 | 18.3 | -3.16
5 | CCS(=O)(=O)CCn1ccc(NC(=O)CCc2cccc(C)c2)n1 | -1.95 | 5.41 | 2.06 | -5.21 | -3.91 | -2.08 | 11.8 | 5.07 | 9.9 | 13.4 | 4.48
6 | CCCNC(=O)c1ccc2c(c1)C(=O)N(CC(C)C)C2=O | -2.78 | -8.11 | 0.767 | 5.78 | -2.32 | -10 | 3.45 | 0.98 | 0.529 | 2.44 | -2.46
7 | Cc1ccc(CN2CCC3(CC(C(=O)NCC4CC4)=NO3)C2)cc1C (stereo unspecified) | -4.16 | 2.67 | 7.69 | -4.65 | -4.05 | -64 | 0.684 | 2 | 0 | 7.5 | -7.33
8 | O=C(NCCOc1cccc(Cl)c1)C1CC(=O)N(CC2CC2)C1 (stereo unspecified) | -3.05 | 26.3 | 6.34 | -5.8 | 6.82 | 4.32 | 13.3 | -1.81 | 4.43 | 25.9 | -10.9
9 | COc1cccc(CN2CCN(c3ccc4nncn4n3)C(C)C2)c1 (stereo unspecified) | -6.29 | -20.8 | -1.07 | -4.72 | -3 | 0.712 | -1.86 | 85.3 | 6.8 | -2.44 | 5.81
10 | COCCNC(=O)[C@H]1CN(Cc2nccs2)C[C@H]2OCC[C@@H]12 | -3.36 | 16.4 | -2.81 | 11.4 | 3.17 | 2.4 | 6.25 | 15.8 | 5.21 | 1.24 | -0.333
11 | COc1ccc(OC)c(CCNC(=O)NC(C)Cn2ccnc2)c1 (stereo unspecified) | -2.99 | 10.5 | -9.22 | -3.09 | -9.77 | -6.13 | 5.35 | 34.6 | -1.47 | 4.88 | -5.83
